Reference: the supplement of paper PMC10849652
Of roughly 8,800 targets only a part is listed; those with a hit were picked by preference. About 0.5% of all pairs of compound and target were hits.

Legend:
Experiment in all cases: log2 fold change, soluble protein after heating vs DMSO (PISA); higher = thermal stabilisation; K562 lysate, 10 uM; active = over 0.2 and 3.5 SD of the protein, either way, in both replicates (recomputed)
vemurafenib = compound: CCCS(=O)(=O)Nc1ccc(F)c(C(=O)c2c[nH]c3ncc(-c4ccc(Cl)cc4)cc23)c1F [vemurafenib]
Method in brief: (§1)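 To prepare the extract, K562 pellets were dounce-homogenised in PBS pH 7.4 with 1 mM MgCl2, giving crude material at 1 mg/mL protein. This was treated with 10 μM compound for 30 min, then heated in aliquots for 3 min over 48°C-58°C before pooling and addition of NP-40 to 0.5% at 4°C. Centrifugation at 21,000xg for 90 min left soluble protein in the supernatant, which TMTpro 16plex LC-MS/MS quantified with equalised channel sums. Results are log-two fold changes in thermal stability compared with solvent controls, from duplicates.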

[1] = compound: CCCS(=O)(=O)Nc1ccc(F)c(C(=O)c2c[nH]c3ncc(Cl)cc23)c1F
Method in brief: as §1

barasertib = compound: CCN(CCCOc1ccc2c(Nc3cc(CC(=O)Nc4cccc(F)c4)[nH]n3)ncnc2c1)CCOP(=O)(O)O [barasertib]
Method in brief: as §1

[2] = compound: CC[C@@H]1C(=O)N(C)c2cnc(Nc3ccc(C(=O)NC4CCN(C)CC4)cc3OC)nc2N1C1CCCC1
Method in brief: as §1

volasertib = compound: CC[C@@H]1C(=O)N(C)c2cnc(Nc3ccc(C(=O)N[C@H]4CC[C@H](N5CCN(CC6CC6)CC5)CC4)cc3OC)nc2N1C(C)C [volasertib]
Method in brief: as §1

[3] = compound: CCn1c(C(=O)N(C2CC2)C2CC2)cc2c3c(ncn3C)c(Nc3cc(C)n(C)n3)nc21
Method in brief: as §1

[4] = compound: CCn1cc(-c2ccnc3[nH]c(-c4cccc(CN(C)C)c4)cc23)c(-c2ccc(NC(=O)N(C)C)cc2)n1
Method in brief: as §1

[5] = compound: CN1CCC(CNc2ccc3ncc(-c4cccc(OC(F)(F)F)c4)n3n2)CC1
Method in brief: as §1

saracatinib = compound: CN1CCN(CCOc2cc(OC3CCOCC3)c3c(Nc4c(Cl)ccc5c4OCO5)ncnc3c2)CC1 [saracatinib]
Method in brief: as §1

sotrastaurin = compound: CN1CCN(c2nc(C3=C(c4c[nH]c5ccccc45)C(=O)NC3=O)c3ccccc3n2)CC1 [sotrastaurin]
Method in brief: as §1

alvocidib = compound: CN1CC[C@H](c2c(O)cc(O)c3c(=O)cc(-c4ccccc4Cl)oc23)[C@H](O)C1 [alvocidib]
Method in brief: as §1

Tubastatin A = compound: CN1CCc2c(c3ccccc3n2Cc2ccc(C(=O)NO)cc2)C1 [Tubastatin A]
Method in brief: as §1

[6] = compound: CNC(=O)C1=CC=CC=C1NC2=NC(=NC=C2Cl)NC3=C(C=C(C=C3)N4CCOCC4)OC
Method in brief: as §1

defactinib = compound: CNC(=O)c1ccc(Nc2ncc(C(F)(F)F)c(NCc3nccnc3N(C)S(C)(=O)=O)n2)cc1 [defactinib]
Method in brief: as §1

[7] = compound: CNc1nc(-c2ccc3c(N)n[nH]c3c2)cc(N2C[C@@H](C(=O)NC3CCCCC3)CC[C@H]2C)n1
Method in brief: as §1

encorafenib = compound: COC(=O)N[C@@H](C)CNc1nccc(-c2cn(C(C)C)nc2-c2cc(Cl)cc(NS(C)(=O)=O)c2F)n1 [encorafenib]
Method in brief: as §1

[8] = compound: COC(=O)[C@H](CCSC)NC(=O)C1=C(C=C(C=C1)NC[C@H](CS)N)C2=CC=CC=C2
Method in brief: as §1

alisertib = compound: COc1cc(Nc2ncc3c(n2)-c2ccc(Cl)cc2C(c2c(F)cccc2OC)=NC3)ccc1C(=O)O [alisertib]
Method in brief: as §1

[9] = compound: COc1cc2nc(-c3cc(F)ccc3O)nc(N[C@@H]3CNC[C@H]3C(C)(C)O)c2cc1OC
Method in brief: as §1

gefitinib = compound: COc1cc2ncnc(Nc3ccc(F)c(Cl)c3)c2cc1OCCCN1CCOCC1 [gefitinib]
Method in brief: as §1

Measured: log2 fold change

TRAPPC6A isoform 2 (UniProt O75865)
UniProt O75865, sequence (O75865 whole entry, looked up): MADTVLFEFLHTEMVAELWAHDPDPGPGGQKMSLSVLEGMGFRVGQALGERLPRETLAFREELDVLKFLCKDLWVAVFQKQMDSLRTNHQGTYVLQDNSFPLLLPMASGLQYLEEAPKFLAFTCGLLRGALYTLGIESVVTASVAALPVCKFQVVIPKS
active: [2] -0.288
inactive: vemurafenib -0.144 | [1] 0.027 | barasertib -0.001 | volasertib -0.035 | [3] -0.072 | [4] -0.228 | [5] -0.096 | saracatinib 0.001 | sotrastaurin -0.042 | alvocidib 0.059 | Tubastatin A -0.006 | [6] 0.011 | defactinib -0.026 | [7] -0.017 | encorafenib -0.142 | [8] -0.027 | alisertib -0.052 | [9] 0 | gefitinib -0.043

TPD52L2 isoform 7 (UniProt O43399)
UniProt O43399, sequence (O43399 whole entry, looked up): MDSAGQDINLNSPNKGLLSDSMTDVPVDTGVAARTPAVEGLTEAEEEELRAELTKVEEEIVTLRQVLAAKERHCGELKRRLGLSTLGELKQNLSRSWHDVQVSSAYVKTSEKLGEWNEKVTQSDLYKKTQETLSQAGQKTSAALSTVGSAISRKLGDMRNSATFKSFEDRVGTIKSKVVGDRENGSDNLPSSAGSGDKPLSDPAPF
inactive: vemurafenib -0.02 | [1] -0.033 | barasertib 0.045 | [2] 0.048 | volasertib 0.017 | [3] 0.011 | [4] -0.14 | [5] 0.207 | saracatinib 0.003 | sotrastaurin 0.034 | alvocidib -0.043 | Tubastatin A 0.062 | [6] -0.005 | defactinib 0.023 | [7] 0.086 | encorafenib -0.026 | [8] 0.008 | alisertib -0.01 | [9] 0.037 | gefitinib 0.02

TP53RK (UniProt Q96S44)
UniProt Q96S44, sequence (Q96S44 whole entry, looked up): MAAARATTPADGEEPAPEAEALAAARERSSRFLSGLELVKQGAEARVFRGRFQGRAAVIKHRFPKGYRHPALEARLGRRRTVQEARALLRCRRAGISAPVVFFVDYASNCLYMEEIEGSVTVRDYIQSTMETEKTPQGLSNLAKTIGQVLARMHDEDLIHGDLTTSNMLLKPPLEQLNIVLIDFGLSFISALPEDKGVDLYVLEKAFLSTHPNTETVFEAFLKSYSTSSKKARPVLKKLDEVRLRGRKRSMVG
inactive: vemurafenib -0.018 | [1] 0.047 | barasertib 0 | [2] -0.058 | volasertib -0.002 | [3] 0.013 | [4] 0.025 | [5] -0.039 | saracatinib -0.049 | sotrastaurin -0.023 | alvocidib -0.012 | Tubastatin A 0.054 | [6] -0.037 | defactinib 0.019 | [7] -0.026 | encorafenib 0.028 | [8] 0.025 | alisertib 0.001 | [9] 0.002 | gefitinib -0.042

UBAP2 (UniProt Q5T6F2)
UniProt Q5T6F2, sequence (Q5T6F2 whole entry, looked up): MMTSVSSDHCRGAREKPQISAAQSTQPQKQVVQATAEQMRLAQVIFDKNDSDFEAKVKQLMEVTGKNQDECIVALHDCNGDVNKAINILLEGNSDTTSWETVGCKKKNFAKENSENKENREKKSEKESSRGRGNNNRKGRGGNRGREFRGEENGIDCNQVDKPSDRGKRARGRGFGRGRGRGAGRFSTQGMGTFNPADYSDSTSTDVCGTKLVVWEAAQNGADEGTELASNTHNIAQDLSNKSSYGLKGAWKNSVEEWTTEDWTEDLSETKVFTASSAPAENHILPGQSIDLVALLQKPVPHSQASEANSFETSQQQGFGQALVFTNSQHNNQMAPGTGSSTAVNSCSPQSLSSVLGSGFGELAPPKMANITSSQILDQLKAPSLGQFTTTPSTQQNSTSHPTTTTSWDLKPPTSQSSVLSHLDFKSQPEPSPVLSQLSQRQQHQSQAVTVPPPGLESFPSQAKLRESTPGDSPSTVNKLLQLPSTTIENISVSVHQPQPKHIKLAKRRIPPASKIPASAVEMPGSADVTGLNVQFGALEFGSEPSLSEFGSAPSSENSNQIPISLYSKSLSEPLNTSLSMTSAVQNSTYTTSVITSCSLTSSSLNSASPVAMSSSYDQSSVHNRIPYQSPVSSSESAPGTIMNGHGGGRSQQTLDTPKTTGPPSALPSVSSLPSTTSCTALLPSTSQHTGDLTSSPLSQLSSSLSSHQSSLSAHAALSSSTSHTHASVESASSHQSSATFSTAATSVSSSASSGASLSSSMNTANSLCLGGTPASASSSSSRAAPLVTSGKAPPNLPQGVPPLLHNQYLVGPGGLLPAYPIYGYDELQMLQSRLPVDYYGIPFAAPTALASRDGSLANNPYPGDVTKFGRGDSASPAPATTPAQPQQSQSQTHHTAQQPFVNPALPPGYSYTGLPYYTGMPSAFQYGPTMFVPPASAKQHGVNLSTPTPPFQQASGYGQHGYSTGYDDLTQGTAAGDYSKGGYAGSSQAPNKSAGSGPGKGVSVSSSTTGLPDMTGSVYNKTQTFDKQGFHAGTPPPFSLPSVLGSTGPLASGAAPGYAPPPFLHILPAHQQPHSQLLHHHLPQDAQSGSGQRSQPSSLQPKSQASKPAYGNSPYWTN
inactive: vemurafenib 0.009 | [1] 0.016 | barasertib -0.007 | [2] 0.071 | volasertib -0.002 | [3] 0.004 | [4] -0.172 | [5] 0.106 | saracatinib 0.028 | sotrastaurin 0.02 | alvocidib -0.081 | Tubastatin A 0.026 | [6] -0.026 | defactinib -0.003 | [7] 0.005 | encorafenib 0.033 | [8] -0.021 | alisertib 0.005 | [9] 0.011 | gefitinib 0.014

TUBE1 (UniProt Q9UJT0)
UniProt Q9UJT0, sequence (Q9UJT0 whole entry, looked up): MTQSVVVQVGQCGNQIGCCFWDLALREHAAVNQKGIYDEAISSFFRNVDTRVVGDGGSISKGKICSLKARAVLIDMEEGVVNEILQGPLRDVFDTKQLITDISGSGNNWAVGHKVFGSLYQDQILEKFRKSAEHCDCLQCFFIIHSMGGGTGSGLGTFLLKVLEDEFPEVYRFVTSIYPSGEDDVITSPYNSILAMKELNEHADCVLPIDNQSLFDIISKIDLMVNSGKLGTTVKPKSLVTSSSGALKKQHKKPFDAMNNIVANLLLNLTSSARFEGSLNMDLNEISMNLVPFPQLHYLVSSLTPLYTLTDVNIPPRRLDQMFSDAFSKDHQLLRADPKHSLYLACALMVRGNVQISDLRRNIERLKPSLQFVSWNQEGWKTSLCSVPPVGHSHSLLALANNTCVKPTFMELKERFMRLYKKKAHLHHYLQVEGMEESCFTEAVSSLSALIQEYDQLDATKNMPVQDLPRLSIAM
inactive: vemurafenib 0.036 | [1] 0.012 | barasertib 0.03 | [2] 0.112 | volasertib -0.005 | [3] 0.028 | [4] 0.257 | [5] -0.082 | saracatinib 0.089 | sotrastaurin 0.043 | alvocidib 0.06 | Tubastatin A -0.001 | [6] 0.062 | defactinib 0.107 | [7] -0.027 | encorafenib 0.036 | [8] -0.108 | alisertib 0.052 | [9] -0.009 | gefitinib -0.005

TPP2 (UniProt Q5VZU9)
inactive: vemurafenib 0.003 | [1] 0.061 | barasertib -0.002 | [2] 0.014 | volasertib 0.003 | [3] -0.005 | [4] -0.147 | [5] 0.088 | saracatinib -0.022 | sotrastaurin 0.044 | alvocidib -0.099 | Tubastatin A -0.121 | [6] 0.092 | defactinib 0.062 | [7] 0.068 | encorafenib -0.076 | [8] 0.058 | alisertib 0.006 | [9] 0.076 | gefitinib 0.011

TPX2 (UniProt Q9ULW0)
UniProt Q9ULW0, sequence (Q9ULW0 whole entry, looked up): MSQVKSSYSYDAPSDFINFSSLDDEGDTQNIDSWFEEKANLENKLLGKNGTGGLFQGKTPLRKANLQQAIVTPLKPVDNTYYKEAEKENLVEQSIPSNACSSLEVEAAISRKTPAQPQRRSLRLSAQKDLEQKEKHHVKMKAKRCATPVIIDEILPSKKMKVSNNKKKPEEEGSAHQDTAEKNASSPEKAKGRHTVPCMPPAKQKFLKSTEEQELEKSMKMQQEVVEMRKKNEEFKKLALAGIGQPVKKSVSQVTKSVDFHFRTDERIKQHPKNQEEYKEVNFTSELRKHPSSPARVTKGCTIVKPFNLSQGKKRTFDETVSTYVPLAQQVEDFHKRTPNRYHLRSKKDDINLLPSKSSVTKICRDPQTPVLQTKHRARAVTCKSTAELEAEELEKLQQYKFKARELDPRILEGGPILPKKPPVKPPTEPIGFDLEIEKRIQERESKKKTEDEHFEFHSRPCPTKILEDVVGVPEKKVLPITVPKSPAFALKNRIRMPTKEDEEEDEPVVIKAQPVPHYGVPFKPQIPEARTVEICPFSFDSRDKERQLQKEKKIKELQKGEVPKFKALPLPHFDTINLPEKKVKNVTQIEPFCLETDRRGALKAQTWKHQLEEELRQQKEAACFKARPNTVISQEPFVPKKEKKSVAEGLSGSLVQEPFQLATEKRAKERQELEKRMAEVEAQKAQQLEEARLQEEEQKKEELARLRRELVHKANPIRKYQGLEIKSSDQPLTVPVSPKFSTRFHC
active: [8] -0.215
inactive: vemurafenib -0.006 | [1] -0.013 | barasertib -0.036 | [2] 0.093 | volasertib 0.012 | [3] -0.035 | [4] 0.04 | [5] -0.007 | saracatinib 0.03 | sotrastaurin -0.016 | alvocidib -0.002 | Tubastatin A -0.129 | [6] 0.014 | defactinib 0.01 | [7] 0.045 | encorafenib 0.041 | alisertib 0.043 | [9] -0.027 | gefitinib 0.012

UGDH (UniProt O60701)
UniProt O60701, sequence (O60701 whole entry, looked up): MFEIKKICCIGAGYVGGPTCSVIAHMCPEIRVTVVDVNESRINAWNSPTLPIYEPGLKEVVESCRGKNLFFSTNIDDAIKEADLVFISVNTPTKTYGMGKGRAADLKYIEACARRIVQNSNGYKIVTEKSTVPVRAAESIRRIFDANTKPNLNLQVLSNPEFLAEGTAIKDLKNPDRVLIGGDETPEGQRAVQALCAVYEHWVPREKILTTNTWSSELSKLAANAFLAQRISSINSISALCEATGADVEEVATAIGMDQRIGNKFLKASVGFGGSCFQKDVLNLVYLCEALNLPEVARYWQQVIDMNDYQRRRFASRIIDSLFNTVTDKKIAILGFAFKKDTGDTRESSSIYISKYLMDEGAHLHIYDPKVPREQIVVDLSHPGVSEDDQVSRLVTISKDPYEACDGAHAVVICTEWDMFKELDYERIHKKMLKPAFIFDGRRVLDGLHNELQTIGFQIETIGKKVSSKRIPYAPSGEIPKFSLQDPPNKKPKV
inactive: vemurafenib 0.008 | [1] 0.017 | barasertib -0.003 | [2] -0.062 | volasertib -0.045 | [3] 0.011 | [4] -0.028 | [5] -0.021 | saracatinib 0.187 | sotrastaurin 0.003 | alvocidib 0.023 | Tubastatin A -0.151 | [6] 0.015 | defactinib 0.071 | [7] -0.132 | encorafenib 0.047 | [8] 0.037 | alisertib -0.025 | [9] -0.004 | gefitinib -0.042

TTI2 (UniProt Q6NXR4)
UniProt Q6NXR4, sequence (Q6NXR4 whole entry, looked up): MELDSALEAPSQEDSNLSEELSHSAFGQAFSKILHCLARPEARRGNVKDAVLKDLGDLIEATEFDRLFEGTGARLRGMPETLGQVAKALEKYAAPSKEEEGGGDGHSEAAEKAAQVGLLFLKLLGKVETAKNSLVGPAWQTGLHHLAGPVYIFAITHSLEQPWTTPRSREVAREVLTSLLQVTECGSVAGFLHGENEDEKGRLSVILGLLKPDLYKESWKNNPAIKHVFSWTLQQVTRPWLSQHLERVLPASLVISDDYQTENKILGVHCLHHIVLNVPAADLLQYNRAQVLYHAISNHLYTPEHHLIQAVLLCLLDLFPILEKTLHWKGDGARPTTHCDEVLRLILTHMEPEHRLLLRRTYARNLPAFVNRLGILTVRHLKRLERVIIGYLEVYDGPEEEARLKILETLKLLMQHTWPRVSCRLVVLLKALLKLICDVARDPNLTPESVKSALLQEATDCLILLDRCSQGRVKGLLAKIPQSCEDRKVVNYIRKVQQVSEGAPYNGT
inactive: vemurafenib -0.009 | [1] 0 | barasertib 0.005 | [2] -0.022 | volasertib -0.048 | [3] -0.004 | [4] 0 | [5] 0.035 | saracatinib 0.037 | sotrastaurin 0.031 | alvocidib -0.006 | Tubastatin A -0.081 | [6] 0.03 | defactinib 0.069 | [7] 0.006 | encorafenib 0.072 | [8] 0.015 | alisertib 0.004 | [9] 0.024 | gefitinib -0.034
